# Compounds with a hit are over-represented: about 1.2% of the library has one in this group of screens.
# GSH fluor: compound fluorescence on glutathione beads, profiling panel, artefact control, biophysical, 488/530 nm, flow cytometry. AID 1776, 2009. 190,000 tested, 0.25% active. fluorescence (KMESF) at 10 µM. GSH beads flow cytometry, compound fluorescence 488/530 nm; stronger effect = higher value; in the data active = fluorescence above about 89;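 also: glutathione beads carrying GST-tagged Bcl family fusion proteins plus one bare bead set; values are compound well signal with DMSO vehicle wells as background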
# Avidin bead fluor: green autofluorescence of compounds with avidin beads – biophysical, 488/530 nm, flow cytometry, artefact control, profiling panel | compound fluorescence 488/530 nm; stronger effect = higher value | fluorescence (KMESF) at 10 µM | 220,000 tested, 0.38% active | AID 1775, 2009; in the data active = fluorescence above about 47
# RGS16-Gao: modulators of RGS16 binding to Galphao, primary screen, biochemical, human proteins, multiplexed bead flow cytometry; Regulator of G-protein signaling 16 (Homo sapiens) + Guanine nucleotide-binding protein …; bead-based flow cytometry RGS16-Galphao binding, fluorescence; actives lie on both sides; binding response (% of control), % at 10 µM; 220,000 tested, 0.38% active; AID 1441, 2008;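 also: Galphao activated by GDP with aluminum fluoride before binding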
# RGS7-Gao reg: RGS7-Galphao binding modulators, primary screen, biochemical, multiplexed bead flow cytometry; Guanine nucleotide-binding protein G(o) subunit alpha (Homo sapiens), P09471; actives lie on both sides; binding response (% of control), % at 10 µM; 220,000 tested, 0.35% active; in the data active = binding response below about 49% or above about 150%; inconclusive = no clear call, values can overlap the other calls; inactive = in between;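 also: fluorescent Galphao held in activated GDP-AlF4 state binding bead-coupled RGS7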
# RGS8-Gao: RGS8-Galphao binding modulators, primary screen, biochemical, multiplexed bead flow cytometry; actives lie on both sides; response (percent of control binding), % at 10 µM; 220,000 tested, 0.34% active; in the data active = response below about 60% or above about 140%; inactive = in between;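 also: Galphao activated as the GDP aluminium fluoride complex binding bead-coupled RGS8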
# RGS4-Gao reg: modulators of RGS4 binding to Galphao, primary screen, biochemical, multiplexed bead flow cytometry. Guanine nucleotide-binding protein G(o) subunit alpha (Homo sapiens), P09471. actives lie on both sides. binding response (% of control), % at 10 µM. 220,000 tested, 0.33% active. AID 1415, 2008; in the data active = binding response below about 49% or above about 150%; inactive = in between;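 also: fluorescent Galphao activated with aluminum fluoride binding bead-coupled RGS4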
# RGS4-Gao HTS: modulators of RGS–Galpha-o binding, primary screen, biochemical, multiplexed beads, flow cytometry, RGS4/7/8/16/19. shares compounds with RGS16-Gao. AID 1504, 2009. 1,600 tested, 99% active. RGS4–Galpha-o binding response, % at 10 µM. multiplexed bead flow cytometry;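 also: fluorescently labeled Galpha-o bound to GDP with aluminium fluoride binding biotinylated RGS beads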
# Biotin-avidin: disruption of biotin probe capture by avidin, counter-screen for RGS protein interaction modulators, biochemical, flow cytometry, bead-based | shares compounds with RGS16-Gao | streptavidin beads, fluorescein-biotin binding | inhibition, % at 10 µM | 1,700 tested, under 10 active | AID 1783, 2009;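 active = inhibition above 50%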;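 also: median green fluorescence of gated singlet beads compared with DMSO control wells; 0% = DMSO wells and 100% = complete loss of bead fluorescence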
# RGS8-Gao single: RGS8-Galphao binding modulators, confirmation, biochemical, multiplexed bead flow cytometry, single concentration; shares compounds with RGS16-Gao; bead-based flow cytometry RGS8-Galphao binding, fluorescence; actives lie on both sides; binding response (% of control), % at 10 µM; 1,700 tested, 3% active; in the data active = binding response below about 72% or above about 130%; inactive = in between;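 also: Galphao activated as GDP AlF4 complex before binding bead RGS8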
# RGS7-Gao confirm: RGS7-Galphao binding modulators, confirmation, biochemical, multiplexed bead flow cytometry, single concentration; bead-based flow cytometry RGS7-Galphao binding; actives lie on both sides; AID 1837, 2009; 1,700 tested, 7.8% active; shares compounds with RGS16-Gao; response (percent of control binding), % at 10 µM; in the data active = response below about 75% or above about 130%; inactive = in between;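 also: fluorescent Galphao activated with GDP and aluminum fluoride binding bead-coupled RGS7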
# RGS16-Gao conf: modulators of RGS16-Galphao protein binding, confirmation, biochemical, single concentration, multiplexed bead flow cytometry; AID 1838, 2009; 1,700 tested, 4% active; response (% of control binding), % at 10 µM; shares compounds with RGS16-Gao; bead-based flow cytometry; actives lie on both sides; in the data active = response below about 74% or above about 130%; inactive = in between;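 also: Galphao activated as the GDP aluminium fluoride complex binding bead-coupled RGS16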
# RGS4-Gao single: modulators of RGS4-Galphao protein binding, confirmation, biochemical, single concentration, multiplexed bead flow cytometry | shares compounds with RGS16-Gao | actives lie on both sides | binding response (% of control), % at 10 µM | 1,700 tested, 4% active | AID 1840, 2009; in the data active = binding response below about 74% or above about 130%; inactive = in between
# RGS19-Gao single: regulators of RGS19-Galphao binding, confirmation, biochemical, single point, multiplexed bead flow cytometry. shares compounds with RGS16-Gao. bead-based flow cytometry RGS19-Galphao binding; actives lie on both sides. response (percent of control binding), % at 10 µM. 1,700 tested, 5% active; in the data active = response below about 50% or above about 160%; inactive = in between;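 also: 100% = no compound control and 0% = blank background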
# An asterisk follows results filed as active; i = inactive; ? = inconclusive; / = not tested or not shown; [ ] = remark or other dose. Unless noted, no rule for the calls is given here.
SMILES,GSH fluor,Avidin bead fluor,RGS16-Gao,RGS7-Gao reg,RGS8-Gao,RGS4-Gao reg,RGS4-Gao HTS,Biotin-avidin,RGS8-Gao single,RGS7-Gao confirm,RGS16-Gao conf,RGS4-Gao single,RGS19-Gao single
CN(C)c1ccc(/C=C2/NC(=O)NC2=O)cc1,17,113*,i,354*[activator],145*[activator],549*[activator],/,1,102,103,105,102,104
O=C(CN1CCN(c2ncc(C(F)(F)F)cc2Cl)CC1)NC(=O)NCc1ccccc1,11,21,107,103,102,102,/,/,/,/,/,/,/
CC(=O)Nc1ccc(OCC(O)Cn2nc(C)c(C(C)=O)c2C)cc1 (centres undefined),24,73*,103,149,98,108,/,/,/,/,/,/,/
Cc1cc(/C=C2\SC(=S)N(C)C2=O)c(C)n1-c1cccc(O)c1,/,6,99,?,102,96,/,/,/,/,/,/,/
CCc1ccc(C(=O)/C=C/Nc2ccc(S(=O)(=O)Nc3cnc4ccccc4n3)cc2)cc1,/,8,98,?,103,100,/,/,/,/,/,/,/
O=C(NCCSCc1ccc(Cl)cc1Cl)c1ccc(CN2CCOCC2)cc1,10,-1,-10*,-2.0*,13*,-21*,/,1,99,100,99,99,108
CN(C)C(=S)Nc1ccc2c(c1)OCCO2,/,4,46,?,69,40*,/,0,100,97,101,101,112
c1ccc(C2[C@H]3CN(CC4CCCCC4)[C@H](c4ccccc4)C34CC2(c2cccnc2)C4)cc1 (some centres undefined),/,7,90,?,97,96,/,/,/,/,/,/,/
Cc1nnc(NC(=O)CSc2ccc3nnc(-c4cccnc4)n3n2)s1,21,9,102,103,100,105,/,/,/,/,/,/,/
Oc1ccccc1-c1nc(/C=C/c2ccccc2)nn1-c1ccccc1,9,18,197*[activator],106,117,107,107*,0,102,108,104,107,90

# Screens (PubChem)
